Measured values published in PubChem BioAssay (EPA / NIEHS).
Inconclusive results are not listed. Activity calls are given as the source filed them. How the source made its calls, unless noted: active means hit-call score of the fitted dose curve at least 0.9, where 1 is the maximum; inactive means score below 0.9.

Assays:
[1] = CCTE_Deisenroth_H295R-HTRF_384WELL_ESTRADIOL: CCTE's H295R-HTRF Assay Evaluation of Estradiol Concentration, Deisenroth Lab (AID 2284361); settings: actives raise or lower the signal
Procedure, shortened: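 Estradiol secreted into medium by H295R adrenocortical cells, quantified by HTRF after 48 h dosing over a nine-point 0.001 - 100 uM final range; gain or loss versus DMSO. Parallel ATP-luminescence viability readout; n=5 experiments.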

[2] = CCTE_Deisenroth_H295R-HTRF_384WELL_TESTOSTERONE: CCTE's H295R-HTRF Assay Evaluation of Testosterone Concentration, Deisenroth Lab (AID 2284373); settings: actives raise or lower the signal
Procedure, shortened: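 Secreted testosterone was quantified by HTRF immunoassay of medium from human adrenocortical H295R cells after 48 h chemical exposure at 0.001–100 uM final. Gain or loss was fitted against DMSO. ATP-based viability was read on matched wells, five experimental replicates.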

[3] = CCTE_Deisenroth_H295R-HTRF_384WELL_CTOX: Cytotoxicity Assessment in CCTE's H295R-HTRF Assay, Deisenroth Lab (AID 2284380; active means hit-call score of the fitted dose curve at least 0.9, where 1 is the maximum)
Procedure, shortened: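 Luminescent ATP viability readout (CellTiter-Glo 2.0), multiplexed on plates used for hormone sampling, after 48 h chemical exposure. Human H295R cells; final concentrations 0.001–100 uM in nine steps, technical triplicates, five experiments; DMSO baseline.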

[4] = test system: Brachyury (BRA) Protein Expression, Deisenroth Lab, TBXT (gene 6862); test: CCTE_Deisenroth_DEVTOX-GLR_legacy_Bra: (Legacy) CCTE's DevTox GLR-Endo Assay Evaluation of Brachyury (BRA) Protein Expression, Deisenroth Lab (AID 2284329)
Procedure, shortened: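 High-content imaging of fixed RUES2-GLR cells after a 48-hour differentiation with two compound exposures yields percent cells whose Bra signal exceeds pluripotent control median by 5x BMAD; values are baseline-corrected to DMSO.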

[5] = CCTE_Deisenroth_DEVTOX-GLR_legacy_CellCount: (Legacy) Viability Assessment in CCTE's DevTox GLR-Endo Assay, Deisenroth Lab (AID 2284331); settings: actives raise or lower the signal
Procedure, shortened: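 Human pluripotent RUES2-GLR cells differentiated 48 h with two 24-h-interval exposures, 10-point 1 nM–200 uM series, 0.2% DMSO. Fixed nuclei counted by high-content imaging (5 fields/well); bidirectional fit vs DMSO, n≥4.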

[6] = test system: SRY-box transcription factor 2 (SOX2) Protein Expression, Deisenroth Lab, SOX2 (gene 6657); test: CCTE_Deisenroth_DEVTOX-GLR_legacy_Sox2: (Legacy) CCTE's DevTox GLR-Endo Assay Evaluation of SRY-box transcription factor 2 (SOX2) Protein Expression, Deisenroth Lab (AID 2284346)
Procedure, shortened: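 Two exposures, 24 h apart, during 48 h defined-media differentiation of seeded RUES2-GLR cells; nuclei-stained cells imaged. Sox2 positivity called at 5x BMAD above endoderm control median, DMSO median subtracted.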

[7] = test system: SRY-box transcription factor 2 (SOX2) Protein Expression, Deisenroth Lab, SOX2 (gene 6657); test: CCTE_Deisenroth_DEVTOX-GLR_Endo_SOX2: CCTE's DevTox GLR-Endo Assay Evaluation of SRY-box transcription factor 2 (SOX2) Protein Expression, Deisenroth Lab (AID 2284412; active means hit-call score of the fitted dose curve at least 0.9, where 1 is the maximum)
Procedure, shortened: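 Endpoint is percent SOX2-positive cells (SOX2+ count/total cells) minus 0.2% DMSO control, from high-content imaging of fixed, nuclear-stained RUES2-GLR cells. Dosing twice at 24 h intervals over 48 h differentiation, 1 nM–200 uM in 10 points.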

[8] = test system: SRY-box transcription factor 17 (SOX17) Protein Expression, Deisenroth Lab, SOX17 (gene 64321); test: CCTE_Deisenroth_DEVTOX-GLR_Endo_SOX17: CCTE's DevTox GLR-Endo Assay Evaluation of SRY-box transcription factor 17 (SOX17) Protein Expression, Deisenroth Lab (AID 2284413)
Procedure, shortened: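 Fluorescent microscopy of a SOX17 reporter in RUES2-GLR pluripotent cells scored endoderm differentiation after 48 h and two 24-h-spaced exposures. Values are percent change in SOX17+ population against 0.2% DMSO, n=4 experimental replicates.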

[9] = test system: Brachyury (BRA) Protein Expression, TBXT (gene 6862); test: CCTE_Deisenroth_DEVTOX-GLR_Endo_BRA: CCTE's DevTox GLR-Endo Assay Evaluation of Brachyury (BRA) Protein Expression, Deisenroth Lab (AID 2284417)
Procedure, shortened: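 RUES2-GLR pluripotent cells differentiated 48 h with two chemical exposures 24 h apart, 10-point range 1 nM - 200 uM. Percentage of BRA+ cells per total count by high-content imaging, minus 0.2% DMSO control.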

[10] = CCTE_Deisenroth_DEVTOX-GLR_Endo_CellCount: Viability Assessment in CCTE's DevTox GLR-Endo Assay, Deisenroth Lab (AID 2284420)
Procedure, shortened: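 Viability in differentiating RUES2-GLR cultures is scored by fluorescent nuclear counts after 48 h and two 24-hourly chemical treatments, as percent change from the 0.2% DMSO control.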

[11] = test system: SRY-box transcription factor 17 (SOX17) Protein Expression, Deisenroth Lab, SOX17 (gene 64321); test: CCTE_Deisenroth_DEVTOX-GLR_Pluri_SOX17: CCTE's DevTox GLR-Pluri Assay Evaluation of SRY-box transcription factor 17 (SOX17) Protein Expression, Deisenroth Lab (AID 2284427; active means hit-call score of the fitted dose curve at least 0.9, where 1 is the maximum)
Procedure, shortened: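 Seed cells 24 h; differentiate 48 h, dosing at 0 and 24 h (1 nM - 200 uM); fix, stain nuclei, image 5 fields per well; count SOX17+ cells over total cells and subtract 0.2% DMSO control.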

[12] = test system: SRY-box transcription factor 2 (SOX2) Protein Expression, Deisenroth Lab, SOX2 (gene 6657); test: CCTE_Deisenroth_DEVTOX-GLR_Pluri_SOX2: CCTE's DevTox GLR-Pluri Assay Evaluation of SRY-box transcription factor 2 (SOX2) Protein Expression, Deisenroth Lab (AID 2284428)
Procedure, shortened: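 SOX2 expression frequency is scored in a human pluripotent reporter line, RUES2-GLR, exposed to chemicals twice over 48 h. Imaging-based SOX2+ cell percentage is normalized as change versus 0.2% DMSO.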

[13] = test system: Brachyury (BRA) Protein Expression, Deisenroth Lab, TBXT (gene 6862); test: CCTE_Deisenroth_DEVTOX-GLR_Pluri_BRA: CCTE's DevTox GLR-Pluri Assay Evaluation of Brachyury (BRA) Protein Expression, Deisenroth Lab (AID 2284429; active means hit-call score of the fitted dose curve at least 0.9, where 1 is the maximum)
Procedure, shortened: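 Mesoderm readout after 48 h differentiation of human RUES2-GLR cells, dosed twice (24-h intervals) at 1 nM - 200 uM. BRA+ frequency from fluorescence imaging of fixed, nuclear-stained cells, DMSO-corrected.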

[14] = CCTE_Deisenroth_DEVTOX-GLR_Pluri_CellCount: Viability Assessment in CCTE's DevTox GLR-Pluri Assay Evaluation of Total Cell Counts, Deisenroth Lab (AID 2284430)
Procedure, shortened: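 Cytotoxicity readout: fluorescent nuclei counts by high-content imaging, expressed as percent change relative to 0.2% DMSO. Human RUES2-GLR pluripotent line differentiated 48 h, dosed twice at 24-h intervals across 1 nM - 200 uM (10 points).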

Compound | AC50 [1] | AC50 [2] | outcome [3] | AC50 [4] | AC50 [5] | AC50 [6] | AC50 [7] | AC50 [8] | AC50 [9] | AC50 [10] | AC50 [11] | AC50 [12] | AC50 [13] | AC50 [14]
Clc1ccc(COC(Cn2ccnc2)c2ccc(Cl)cc2Cl)cc1 (centres undefined) | 0.703 µM (active) | 0.327 µM (active) | inactive |  |  |  |  |  |  |  |  |  |  | 
COc1ccc2[nH]c([S@@](=O)Cc3ncc(C)c(OC)c3C)nc2c1 |  |  |  | 67.9 µM (active) | 48.1 µM (active) | 56.1 µM (active) | 83.8 µM (active) | 33.8 µM (active) | 70.6 µM (active) | 47.9 µM (active) | 54 µM (active) | 66.6 µM (active) | 46.4 µM (active) | 31.3 µM (active)
